M1 PAM – human CHRM1 positive allosteric modulation; CHO-K1 hM1, Fluo-8 calcium fluorescence, ACh EC20; 0% = ACh EC20, 100% = maximal ACh; activation, % at 3 µM; 360,000 compounds, 0.088% hits; P11229; in the data active = activation above about 19%, passing the limit was not always enough
Target sequence (P11229 whole entry, looked up): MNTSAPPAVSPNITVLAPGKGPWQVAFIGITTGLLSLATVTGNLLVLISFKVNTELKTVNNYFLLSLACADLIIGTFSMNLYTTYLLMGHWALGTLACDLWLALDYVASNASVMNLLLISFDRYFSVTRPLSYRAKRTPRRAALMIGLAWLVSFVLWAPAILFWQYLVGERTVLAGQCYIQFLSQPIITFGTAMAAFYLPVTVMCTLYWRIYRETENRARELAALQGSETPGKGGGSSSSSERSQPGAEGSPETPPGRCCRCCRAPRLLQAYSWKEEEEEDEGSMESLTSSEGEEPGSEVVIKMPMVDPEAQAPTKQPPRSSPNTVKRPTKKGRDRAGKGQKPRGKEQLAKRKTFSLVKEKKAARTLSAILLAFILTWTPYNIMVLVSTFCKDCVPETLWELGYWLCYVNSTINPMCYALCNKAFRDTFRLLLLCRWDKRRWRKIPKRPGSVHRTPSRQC
CHRM1 antagonist – blocks human M1 muscarinic receptor. P11229. CHO-K1 hM1, Fluo-8 calcium fluorescence, ACh EC80 antagonist. inhibition, % at 3 µM. 360,000 compounds, 1.3% hits. AID 588852;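 active = percent inhibition above its own plate's cutoff, namely the mean of that plate's compound wells plus 3 SD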;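 also: peak over basal fluorescence ratio during 140 s after agonist addition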
CHO-K1 Ca antag – counter-screen for M1 antagonists: effect in parental CHO-K1 cells. ATP-induced calcium, Fluo-8 fluorescence. inhibition, % at 3 µM. 360,000 compounds, 0.6% hits. AID 602250;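 active = inhibition above a per-plate cutoff, the plate's mean sample inhibition plus 3 SD, cut at about 24% in these data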
M1 PAM parental – nonselective activator or artifact in parental CHO-K1 calcium assay. ATP EC20, Fluo-8 calcium fluorescence; 0% at ATP EC20, 100% at ATP max. activation, % at 3 µM. 360,000 compounds, 0.02% hits. AID 602247;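 active = activation above the run cutoff, the mean activation of all test compounds plus 3 SD, cut at about 40% in these data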;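 also: peak over basal fluorescence ratio in a 140 s read after ATP addition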
M1 ag – activates human CHRM1 receptor | CHO-K1 hM1, Fluo-8 calcium fluorescence, agonist mode; 0% DMSO, 100% acetylcholine EC100 | 360,000 compounds, 0.33% hits | P11229 | activation, % at 3 µM | AID 588814;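 active = activation above the run's mean compound activation plus 3 SD, cut at about 16% in these data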;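 also: peak over basal fluorescence ratio within a 140 s kinetic read after compound addition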
CHO-K1 Ca ag – nonselective activator or artifact in parental CHO-K1 cells. Fluo-8 calcium fluorescence; scaled to maximal ATP response, vehicle zero. activation, % at 3 µM. 360,000 compounds, 0.48% hits. AID 602248; in the data active = activation above about 15%;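 also: untransfected CHO-K1 host cells lacking M1 receptor as counterscreen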
Of the large screens only hits and unclear results are named; the others gave an inactive call. Rows were chosen to be rich in hits. Some 2.3% of all compounds tested hit in one or more screens of this group.

C(=C\c1ccccc1)/CN1CCN(C(c2nnnn2-c2ccc3c(c2)OCCO3)C2CC2)CC1 (stereo not drawn)	none
COc1ccccc1NC(=O)C(C)OC(=O)CCSc1ccc(F)cc1 (stereo not drawn)	none
NC(c1ccccc1)c1csc(Nc2cc(Oc3ccccc3)ncn2)n1 (stereo not drawn)	CHRM1 antagonist 60
CCCNC(=O)c1cc(C2CCCCN2C(=O)c2cc(OC)c(C)c(OC)c2)on1 (stereo not drawn)	CHO-K1 Ca antag 25
COc1ccc(N2C(=O)CCC(C(=O)NCCN3CCOCC3)C2c2ccc(OC)c(OC)c2)cc1 (stereo not drawn)	CHRM1 antagonist 21.7
CCCCC1(COC(=O)CCC(=O)O)C(=O)N(c2ccccc2)N(c2ccccc2)C1=O	none
O=C(CCl)Nc1cccc2ncccc12	none
O=C(CSc1n[nH]c(-c2ccccc2)n1)NCc1cccc(C(=O)O)c1	none
CC1=NC(C)(C)Cc2cc(C)c(C)cc21	none
CS(=O)(=O)Nc1cccc(NC(=O)c2cccc3c(-c4cccc(C(N)=O)c4)coc23)c1	CHRM1 antagonist 31
Cc1cccc(CSC(Nc2ccc(F)cc2)=C(C#N)C#N)c1	CHO-K1 Ca antag 28.0
Nc1cccc2c1C(=O)N(C(=O)c1ccc(Cl)c(S(=O)(=O)N3CCCCCC3)c1)C2=O	none
CCC1CCCCN1CCNC(=O)C1CCN(S(=O)(=O)c2c(C)noc2C)CC1 (stereo not drawn)	CHRM1 antagonist 48.2
CCCS(=O)(=O)NC(=O)C1(C)CCN(C(=O)c2ccccc2OC)C1 (stereo not drawn)	none
O=C(CN1C(=O)COc2ccccc21)NCCN1CCOCC1	none
Cc1ccc(C(=O)NCCNc2ncc(C(F)(F)F)cc2Cl)cc1[N+](=O)[O-]	CHRM1 antagonist 46
O=C(c1cc(COc2cccc3cnccc23)on1)N1CCCC(CCCO)C1 (stereo not drawn)	CHRM1 antagonist 48, CHO-K1 Ca ag 22
O=c1ccn([C@@H]2O[C@H](CNCc3cccn3-c3nccs3)[C@@H](O)[C@H]2O)c(=O)[nH]1	none
CC(C)Cn1c(N)c(C(=O)COC(=O)c2ccc(O)cc2)c(=O)n(C)c1=O	none
CCCn1c2ccc(C)cc2c2nnc(SCCN3CCCCC3)nc21	none
CCN(CC)CCNC(=O)c1cc(Br)c(N)cc1OC	CHO-K1 Ca antag 35.0
Cc1ccc(OCCCCN2CCCCC2)c(C)c1	none
CC(C)NC(=O)c1ccc2c(c1)N(Cc1ccccc1)C(=O)C(C)(C)O2	CHO-K1 Ca antag 24.4
Cc1nc2scc(C)n2c(=O)c1S(=O)(=O)NCCc1ccc(Cl)cc1	none
NC(=O)Cc1ccc(C(=O)c2ccccc2F)s1	CHO-K1 Ca antag 25.3
O=C(NC1CC2CCCC(C1)N2Cc1ccccc1)C1CCCCC1 (stereo not drawn)	CHRM1 antagonist 38.1
Cc1cc(C)c(S(=O)(=O)N2CCCC(C(=O)NCc3cccnc3)C2)c(C)c1 (stereo not drawn)	CHRM1 antagonist 34
O=C(CC[C@H]1O[C@@H](n2cnc3c(NC(=O)c4ccccc4)ncnc32)[C@H](O)[C@@H]1O)NCc1ccco1	none
COc1cc(/C=C2\SC(=S)N(C(C(=O)O)c3ccccc3)C2=O)ccc1O (stereo not drawn)	M1 ag 17.3, CHO-K1 Ca ag 29.2
O=C(COC(=O)CCc1ccc(S(=O)(=O)N2CCOCC2)cc1)NCc1ccc(Cl)cc1	none
Cc1ccc2oc(NC(=O)N3CCOCC3)cc(=O)c2c1	CHO-K1 Ca antag 31.2
NCC1CC2c3ccccc3C1c1ccccc12 (stereo not drawn)	CHRM1 antagonist 27.9
Cc1cc(C)c(S(=O)(=O)N2CCN(C(=O)c3ccc(-n4cncn4)c([N+](=O)[O-])c3)CC2)c(C)c1	none
Clc1ccc(-c2c[n+](Cc3ccc(Cl)cc3Cl)c3n2CCCCC3)cc1	CHRM1 antagonist 47.8
CSc1ncnc2c1ccn2CC(=O)Nc1ccc(C)c(C)c1	none
COc1ccc(C(=O)N2CCC2(C)C(=O)NC(C)C)cc1 (stereo not drawn)	none
CCCc1cc(=O)[nH]c(SCC(=O)Nc2ncc(S(=O)(=O)c3ccc([N+](=O)[O-])cc3)s2)n1	none
Cc1ccc(S(=O)(=O)Nc2ccc3c(c2)C(=O)N([C@@H](C)CO)C[C@@H](C)[C@@H](CN(C)S(=O)(=O)c2ccccc2)OCCCC[C@H](C)O3)cc1	CHO-K1 Ca antag 24
O=C(O)c1ccc(/C=N/NC(=O)c2ccc(CN3c4cccc5cccc(c45)S3(=O)=O)cc2)cc1	none
Cc1cccc(C)c1NC(=O)CNC(=O)c1c(-c2ccccc2)noc1C	none
CCOC(=O)Nc1cccc(OCC(=O)Nc2ccccc2OCC)c1	CHO-K1 Ca antag 24.1
CN(C)S(=O)(=O)N1CCC(Oc2cccc(C(=O)N3CCCCCCC3)c2)CC1	none
COc1ccc(Cl)cc1Nc1cc(C)nc2nc(C)nn12	none
COc1ccccc1NC(=O)C(C)OC(=O)CCNS(=O)(=O)c1cccc(C(F)(F)F)c1 (stereo not drawn)	none
CCCc1ncc(C(O)(c2ccccc2)c2ccccc2)n1C	CHRM1 antagonist 93.9
Cc1ccc(S(=O)(=O)N2C[C@H]3[C@H]4C(=O)N(Cc5ccccc5)C(=O)[C@H]4CC(=O)[C@H]3[C@@H]2c2ccccc2)cc1	none
Cc1ccc2oc(-c3cc(NC(=O)c4ncn[nH]4)ccc3O)nc2c1	none
CC(=O)Nc1cc(-c2ccc(C(=O)N3CCOCC3)cc2)cn2c(-c3cccc(C(C)=O)c3)cnc12	none
O=S(=O)(c1cccc(Cn2nnc(-c3ccccc3)n2)c1)N1CCOCC1	CHO-K1 Ca ag 16
Cc1cccc(NC(=O)C(C)N2C(=O)c3ccccc3S2(=O)=O)n1 (stereo not drawn)	CHRM1 antagonist 28.2, CHO-K1 Ca antag 27.7
COc1cccc(N2CCN(c3ncnc4c3cnn4-c3ccc(C)cc3C)CC2)c1	CHRM1 antagonist 64
CC[n+]1c(-c2ccccc2)csc1Nc1c(C)n(C)n(-c2ccccc2)c1=O	CHRM1 antagonist 51
CCOc1ccc(C(C)NC(=S)NCc2ccc(F)cc2)cc1 (stereo not drawn)	CHO-K1 Ca ag 23
Cc1ccc(C(=O)NNC(=O)c2ccc(NC(=O)C(C)(C)C)cc2)cc1	CHO-K1 Ca ag 15.2
Cc1cc(C)n(CC(=O)c2cccc([N+](=O)[O-])c2)n1	CHO-K1 Ca ag 17.3
COCCSc1ccccc1C(=O)Nc1ccc(Cl)cn1	none
O=C(Nc1ccc(OC(=O)c2ccco2)cc1)c1ccco1	CHO-K1 Ca antag 28.0
Cc1cc(C)nc(SCC(=O)NNS(=O)(=O)c2ccc(C#N)cc2)n1	none
CC1CCN(CCOCCOc2ccc(Br)cc2Cl)CC1	CHRM1 antagonist 45.2
CC(NC(=O)C12CC3CC(CC(C3)C1)C2)C(=O)NN=Cc1ccc([N+](=O)[O-])o1 (stereo not drawn)	CHRM1 antagonist 102.0
c1ccc(Oc2cccc(OCCCn3cncn3)c2)cc1	M1 PAM 20.7
[O-]/C(=C(\C(=S)Nc1cccc2ccccc12)[n+]1ccccc1)c1ccc(Cl)s1	none
CN(C)c1ccc(C=Cc2nccc3ccccc23)cc1	CHRM1 antagonist 40.6, CHO-K1 Ca antag 25.4, M1 ag 27.1, CHO-K1 Ca ag 19.9
CCOC(=O)C1=C(O)CSC1=Nc1ccccc1	none
CS(=O)(=O)N(CC(=O)Nc1c(F)cccc1F)c1ccc(C23CC4CC(CC(C4)C2)C3)cc1	M1 ag 21
O=[N+]([O-])c1ccc(NCCCNS(=O)(=O)c2ccc(Cl)cc2)c(Cl)c1	none

From PubChem
